VACV mCherry inh – vaccinia inhibition (mCherry reporter); actives 0.63% (n = 310,000); Vaccinia virus mCherry reporter infection, fluorescence; Potency, µM (titrated, usually from 36.5 µM), without a hit: at the top dose activity change, negative = inhibition, actives largely listed as inhibitors; calls by dose curve; tested in A549 cells; note: % is set by controls: 0 for no effect and ±100 for the full control effect; nearly all actives have a fitted effect of over 35% in size
Pf growth 48h – inhibits P. falciparum growth in the first generation, 48 h; AID 504832; P. falciparum luciferase growth in erythrocytes, 48 h; Potency, µM (top dose mostly 28.7 µM), without a hit: at the top dose activity change, negative = inhibition, most hits filed as inhibitors; actives 5.9% (n = 310,000); note: % is set by controls: 0 for no effect and ±100 for the full control effect
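Luminescence readout; reporter = integrated firefly luciferase in P. falciparum. RBC culture at 2% hematocrit, 0.1% parasitemia final, 37 C/5% CO2; decreased signal taken as growth inhibition.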
VACV Venus inh – vaccinia inhibition (Venus reporter); Potency, µM (series often up to 36.5 µM), without a hit: at the highest dose activity change, negative = inhibition, hits mostly inhibitors; actives 0.46% (n = 330,000); Vaccinia virus Venus reporter expression, fluorescence; calls by dose curve; tested in A549 cells; note: % is set by controls: 0 for no effect and ±100 for the full control effect; nearly all actives have a fitted effect of over 30% in size
NS1 function inh – blocks influenza NS1 protein function. Potency, µM (titrated, usually from 46.1 µM), inactives show at the highest dose activity, positive = more growth. actives 0.4% (n = 270,000); calls by dose curve; note: actives are rising curves; nearly all actives have a fitted effect of over 50% in size
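In this qHTS, NS1 from influenza A is expressed in budding yeast, where it slows growth. Cells are switched from glucose to 2% galactose medium (pH 6.0, -URA), treated with compound, and growth recovery is read at OD600.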
Pf growth 96h – P. falciparum growth inhibition at 96 hours. Potency, µM (titrated, usually from 28.7 µM), inactives show at the top dose activity change, negative = inhibition, hits mostly inhibitors. AID 504834. P. falciparum luciferase reporter growth, 96 h. actives 6.9% (n = 320,000); note: % is set by controls: 0 for no effect and ±100 for the full control effect
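Delayed-death screen, second-generation endpoint: infected erythrocytes, 2% hematocrit, 0.05% parasitemia final; 96 hours at 37 C, 5% CO2; luciferase detection reagent; luminescence decrease equals reduced growth.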
HCV inhibitor – HCV inhibition. Huh7.5.1 HCVcc-Cre infection, luciferase reporter, 44 h. Potency, µM (top dose mostly 41.8 µM), for inactives: at the top dose activity change, negative = inhibition, hits mostly inhibitors. actives 3.4% (n = 340,000); note: % is set by controls: 0 for no effect and ±100 for the full control effect
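Infectious HCVcc-Cre (~0.5 moi) was added to cells just after compound, with cells seeded 4 h earlier at 1,000 per well. Luciferase activity after 44 h culture reported infection; substrate was incubated 15 min at room temperature before reading.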
Numbers without * were called inactive; i = inactive; ? = inconclusive; . = no result shown; [ ] = another dose, or the depositor's remark. In the library only some 11% were active in any assay of this set; here they are far more common. Unless noted, calls come from the whole dose curve; as a rule, active = well fitted inhibition curve with a large enough effect; inconclusive = small, poorly fitted or top-dose-only effect, or another doubt; inactive = no such curve, though single readings can be large or run the other way. Potency is the fitted concentration of half-maximal effect.

SMILES	VACV mCherry inh	Pf growth 48h	VACV Venus inh	NS1 function inh	Pf growth 96h	HCV inhibitor
COc1ccc(-c2sc3ccc(OC)cc3c2C#CCCO)cc1	0%	-18%	?	-26%	?	?
O=C(OCn1ncc(Br)c(Br)c1=O)c1ccc(F)cc1	11µM*	.	10µM*	-34%	?	?
Cc1cc(C)cc(N(CC(=O)Nc2ccc(C(F)(F)F)cc2)S(=O)(=O)c2c(C)[nH]c(=O)[nH]c2=O)c1	-21%	15µM*	3%	22%	6%	?
CNC(=O)Nc1ccc(C2SCCS2)cc1	-21%	53%	-17%	1%	43%	-4%
Cc1cc(Cl)ccc1NC(=S)NCc1ccccc1	-21%	-7%	-13%	-12%	2%	?
O=[N+]([O-])c1ccc2[nH]c(O)c(N=NC(=S)NCC3CCCO3)c2c1 (stereo not drawn)	-15%	14%	-7%	5%	10%	-12%
CCCCCCN(C(=O)CCCCCN1C(=O)NC(c2ccc(Cl)cc2)C(C(=O)OCc2ccccc2)=C1C)C(C(=O)NCCCC)c1ccc(OCC(=O)OC)c(C(=O)OC)c1 (stereo not drawn)	.	7.4µM*	.	13%	?	-8%[8.37 µM]
Cc1nc2c3ccccc3nc(NNC(=O)CCC(=O)NC(C)C)n2n1	-6%	32%	-9%	?	6.6µM*	25%
CN(CC(=O)Nc1ccc(F)cc1)C(=O)c1cc(-c2ccco2)nc2ccccc12	6%	?	-2%	.	?	-2%
CCOC(=O)c1c(NC(=O)C(C)Oc2ccccc2F)sc(C(C)=O)c1C (stereo not drawn)	-8%	.	-24%	.	.	.
O=c1ccc(-c2ccc(S(=O)(=O)NCC3CCN(Cc4cccc(F)c4)CC3)s2)n[nH]1	-13%[7.34 µM]	5.2µM*	-12%[7.34 µM]	-1%	?	-16%
CC(=O)N1CCc2cc(Br)cc(S(=O)(=O)N3CCCCCC3)c21	-21%	3.3µM*	-18%	-22%	0%	-15%
Cc1cc2c3c([nH]c2cc1S(=O)(=O)N1CCC2(CC1)OCCO2)CCCC3=O	.	?	.	0%	?	22µM*
COc1ccc(CNCCc2c(C)[nH]c3ccc(OC(F)(F)F)cc23)c(OC)c1	?	5.2µM*	-21%	6%	?	18µM*
COc1ccc(CN(C)C(=O)c2ccc(NC(=O)CC3SC(N4CCCC4)=NC3=O)cc2)c(OC)c1OC (stereo not drawn)	-19%	?	-5%	.	5.9µM*	7%[8.37 µM]
Cc1nc(SCC#N)c2c(C)c(C)sc2n1	-16%	-8%	-19%	1%	9.3µM*	-14%
CCC1=C(OC(=O)N(CC)CC)N2C(=O)OC(=NCC3CC3)[C@]2(Cc2ccccc2)[C@H]2C1=CC[C@H]1C(=O)N(CC(=O)OC)C(=O)[C@H]12	-1%	5.9µM*	-19%	-5%	7.4µM*	2%
Cc1ccc(CNC(=O)CCn2cc(-c3ccc(C)cc3)nc2-c2ccncc2)cc1	?	?	-27%	-6%	9.3µM*	-8%
O=C(C1CCN(Cc2ccc(OCc3ccccc3)cc2)CC1)N1CCCC1	.	-10%	.	-33%	.	-24%
COc1ccccc1C(=O)NC1(C(F)(F)F)NC(=O)N(CCc2ccccc2)C1=O (stereo not drawn)	1%	.	0%	.	.	.
COc1ccccc1C(=O)Nc1ccc(-c2nnn(CC(=O)N3CCOCC3)n2)cc1	-10%	?	-15%	-2%	-1%	-26%
CCOc1ccc(NC(=O)CN(C)C(=O)c2cc(C)nc3ccccc23)cc1OCC	.	15µM*	.	.	?	?
CCCC(=O)N1CCC1(C)C(=O)Nc1cc(-c2ccccc2)nn1C (stereo not drawn)	-1%	.	3%	.	.	.
O=C1Cc2ccccc2C(=O)N1c1ccc(F)cc1Cl	i	?	-7%	18%	-8%	22%
O=C1/C(=C/c2ccccc2)CCC1C1CCCC1 (stereo not drawn)	-11%	42%	-13%	1%	36%	6%
SMILES	VACV mCherry inh	Pf growth 48h	VACV Venus inh	NS1 function inh	Pf growth 96h	HCV inhibitor
CC(=O)N1CCOCCOCCN(C(C)=O)CCOCCOCC1	-14%	35%	1%	5%	20%	4%
COC(=O)[C@@]12CCCN1[C@H](c1ccc(-c3ccccc3)c(OC)c1)[C@H]1C(=O)N(C)C(=O)[C@H]12	i	.	-6%	.	.	1%
CCOc1ccc(CN2CCN(C(=O)Cc3ccccc3)CC2)cc1	.	-1%	.	11%	6.6µM*	?
C#CCOCCOCCOCCNc1nc(N2CCN(C(=O)[C@H]([C@@H](C)CC)n3cc([C@@H](N)CO)nn3)CC2)nc(N2CCN(C(=O)[C@H](Cc3ccc(O)cc3)n3cc([C@@H](N)CC(C)C)nn3)CC2)n1	i	?	-4%	-1%	0%	20%
CCCN(Cc1nnc(-c2cccs2)o1)C(=O)CN1C(=O)NC2(CCCCC2C)C1=O (stereo not drawn)	.	-28%	.	.	?	-6%
CN(CC(=O)NC(=O)NC1CCCCC1)CC(=O)Nc1ccc(Cl)cc1	.	?	.	.	4.1µM*	-16%
